# Assay results reported in ChEMBL document CHEMBL1961873, “Compounds: GSK PKIS; Assays: Nanosyn kinase panel” (2012).
# Values joined by “and” are separate entries in the source; they are usually repeats but may differ in a detail not shown here. Equal entries are not always repeated.
# What was measured:
# [1] = target: Mitogen-activated protein kinase kinase kinase kinase 4 (Homo sapiens) (UniProt O95819); settings: at 1 µM;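 note: reported figure is an averaged inhibition value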
# [2] = target: Dual specificity mitogen-activated protein kinase kinase 1 (Homo sapiens) (UniProt Q02750); settings: at 0.1 µM
# Chain of Dual specificity mitogen-activated protein kinase kinase 1 (Homo sapiens) (Q02750 whole entry): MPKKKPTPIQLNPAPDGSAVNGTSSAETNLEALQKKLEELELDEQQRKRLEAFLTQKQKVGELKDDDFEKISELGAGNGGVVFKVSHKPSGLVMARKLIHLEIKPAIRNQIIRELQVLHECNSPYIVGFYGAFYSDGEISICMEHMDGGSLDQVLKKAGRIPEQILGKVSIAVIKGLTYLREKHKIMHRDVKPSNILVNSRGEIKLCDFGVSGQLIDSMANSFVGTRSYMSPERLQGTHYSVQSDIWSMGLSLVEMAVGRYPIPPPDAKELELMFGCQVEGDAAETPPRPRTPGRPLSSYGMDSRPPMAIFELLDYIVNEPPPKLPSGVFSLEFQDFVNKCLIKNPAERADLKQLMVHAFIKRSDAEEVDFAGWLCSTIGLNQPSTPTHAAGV
# [3] = target: Dual specificity mitogen-activated protein kinase kinase 1 (Homo sapiens) (UniProt Q02750); settings: at 1 µM
# [4] = target: Misshapen-like kinase 1 (Homo sapiens) (UniProt Q8N4C8); settings: at 0.1 µM
# Chain of Misshapen-like kinase 1 (Homo sapiens) (Q8N4C8 whole entry, looked up): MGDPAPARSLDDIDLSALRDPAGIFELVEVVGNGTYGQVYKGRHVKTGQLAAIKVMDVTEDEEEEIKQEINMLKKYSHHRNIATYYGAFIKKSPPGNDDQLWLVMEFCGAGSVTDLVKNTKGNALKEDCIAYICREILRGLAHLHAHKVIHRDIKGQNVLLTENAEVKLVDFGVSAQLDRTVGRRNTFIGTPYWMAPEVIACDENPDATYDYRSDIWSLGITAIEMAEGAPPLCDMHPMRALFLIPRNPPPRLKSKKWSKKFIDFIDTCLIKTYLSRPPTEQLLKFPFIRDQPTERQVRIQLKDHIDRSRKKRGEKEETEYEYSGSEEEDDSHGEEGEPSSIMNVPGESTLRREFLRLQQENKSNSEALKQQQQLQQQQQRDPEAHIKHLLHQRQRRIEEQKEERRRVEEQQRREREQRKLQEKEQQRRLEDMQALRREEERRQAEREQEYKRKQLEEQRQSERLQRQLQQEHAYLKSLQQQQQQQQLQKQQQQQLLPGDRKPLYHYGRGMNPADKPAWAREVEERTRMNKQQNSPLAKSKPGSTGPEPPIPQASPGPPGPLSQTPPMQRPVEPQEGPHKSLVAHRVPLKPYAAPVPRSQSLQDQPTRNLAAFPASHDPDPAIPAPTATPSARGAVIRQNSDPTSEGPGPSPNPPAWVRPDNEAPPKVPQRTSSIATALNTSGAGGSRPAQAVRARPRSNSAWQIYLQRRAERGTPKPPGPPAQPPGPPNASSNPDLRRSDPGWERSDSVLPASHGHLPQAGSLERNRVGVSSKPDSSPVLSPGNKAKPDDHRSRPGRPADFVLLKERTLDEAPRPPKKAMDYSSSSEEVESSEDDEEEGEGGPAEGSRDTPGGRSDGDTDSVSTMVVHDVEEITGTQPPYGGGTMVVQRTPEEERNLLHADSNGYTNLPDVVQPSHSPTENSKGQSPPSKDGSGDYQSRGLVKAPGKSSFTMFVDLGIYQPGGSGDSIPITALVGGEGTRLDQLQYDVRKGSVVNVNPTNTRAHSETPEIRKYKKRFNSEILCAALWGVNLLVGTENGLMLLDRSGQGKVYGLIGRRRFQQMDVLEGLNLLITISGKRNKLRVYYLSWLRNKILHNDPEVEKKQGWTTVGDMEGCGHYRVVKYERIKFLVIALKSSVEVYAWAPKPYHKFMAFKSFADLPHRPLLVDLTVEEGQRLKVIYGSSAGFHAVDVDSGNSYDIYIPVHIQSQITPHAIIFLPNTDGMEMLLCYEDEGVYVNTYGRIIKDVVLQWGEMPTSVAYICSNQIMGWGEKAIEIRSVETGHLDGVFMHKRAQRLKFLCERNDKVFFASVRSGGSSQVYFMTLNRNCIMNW
# [5] = target: Misshapen-like kinase 1 (Homo sapiens) (UniProt Q8N4C8); settings: at 1 µM
# [6] = target: T1, Serine/threonine-protein kinase 4 (Homo sapiens) (UniProt Q13043); settings: at 0.1 µM
# T1 sequence (whole entry): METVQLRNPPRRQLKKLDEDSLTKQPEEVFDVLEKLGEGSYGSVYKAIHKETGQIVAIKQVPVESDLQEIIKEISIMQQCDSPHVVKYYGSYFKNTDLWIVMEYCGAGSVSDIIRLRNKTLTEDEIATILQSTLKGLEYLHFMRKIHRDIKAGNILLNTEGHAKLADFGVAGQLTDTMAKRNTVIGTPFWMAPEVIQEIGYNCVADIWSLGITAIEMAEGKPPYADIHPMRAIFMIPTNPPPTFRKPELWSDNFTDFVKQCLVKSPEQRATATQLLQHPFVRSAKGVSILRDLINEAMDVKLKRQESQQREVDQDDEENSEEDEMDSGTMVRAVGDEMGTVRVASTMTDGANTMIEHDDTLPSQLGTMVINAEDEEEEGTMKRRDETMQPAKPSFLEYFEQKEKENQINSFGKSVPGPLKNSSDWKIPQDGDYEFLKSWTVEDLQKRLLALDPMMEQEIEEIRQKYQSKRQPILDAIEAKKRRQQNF
# [7] = target: T1, Serine/threonine-protein kinase 4 (Homo sapiens); settings: at 1 µM
# [8] = target: T2, Serine/threonine-protein kinase 3 (Homo sapiens) (UniProt Q13188); settings: at 0.1 µM
# T2 sequence (whole entry): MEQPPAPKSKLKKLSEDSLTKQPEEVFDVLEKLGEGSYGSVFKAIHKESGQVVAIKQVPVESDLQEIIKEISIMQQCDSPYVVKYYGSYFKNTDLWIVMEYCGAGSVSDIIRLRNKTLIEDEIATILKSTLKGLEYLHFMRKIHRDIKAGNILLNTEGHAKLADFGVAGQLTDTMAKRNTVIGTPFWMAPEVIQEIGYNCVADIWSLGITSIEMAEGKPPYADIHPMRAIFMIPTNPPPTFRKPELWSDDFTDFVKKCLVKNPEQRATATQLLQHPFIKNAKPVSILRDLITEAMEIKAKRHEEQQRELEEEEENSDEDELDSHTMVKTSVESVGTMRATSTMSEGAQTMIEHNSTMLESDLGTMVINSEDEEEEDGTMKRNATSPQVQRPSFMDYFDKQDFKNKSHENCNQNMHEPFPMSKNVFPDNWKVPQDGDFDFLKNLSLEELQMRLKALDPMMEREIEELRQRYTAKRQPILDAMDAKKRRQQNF
# [9] = target: T2, Serine/threonine-protein kinase 3 (Homo sapiens); settings: at 1 µM
# [10] = target: Serine/threonine-protein kinase 26 (Homo sapiens) (UniProt Q9P289); settings: at 0.1 µM
# Chain of Serine/threonine-protein kinase 26 (Homo sapiens) (Q9P289 2-416 limits assumed): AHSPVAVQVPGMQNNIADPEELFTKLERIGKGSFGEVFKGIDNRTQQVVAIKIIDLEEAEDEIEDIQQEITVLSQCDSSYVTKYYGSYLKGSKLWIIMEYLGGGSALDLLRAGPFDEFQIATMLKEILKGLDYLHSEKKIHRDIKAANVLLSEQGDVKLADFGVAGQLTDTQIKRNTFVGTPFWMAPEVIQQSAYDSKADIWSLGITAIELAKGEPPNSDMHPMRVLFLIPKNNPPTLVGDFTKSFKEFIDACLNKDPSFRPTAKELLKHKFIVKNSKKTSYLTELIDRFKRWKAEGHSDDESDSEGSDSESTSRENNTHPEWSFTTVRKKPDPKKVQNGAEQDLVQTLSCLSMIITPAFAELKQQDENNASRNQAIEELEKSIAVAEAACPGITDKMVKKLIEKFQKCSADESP
# [11] = target: Serine/threonine-protein kinase 26 (Homo sapiens) (UniProt Q9P289); settings: at 1 µM
# [12] = target: Serine/threonine-protein kinase PAK 1 (Homo sapiens) (UniProt Q13153); settings: at 0.1 µM
# Chain of Serine/threonine-protein kinase PAK 1 (Homo sapiens) (Q13153 whole entry): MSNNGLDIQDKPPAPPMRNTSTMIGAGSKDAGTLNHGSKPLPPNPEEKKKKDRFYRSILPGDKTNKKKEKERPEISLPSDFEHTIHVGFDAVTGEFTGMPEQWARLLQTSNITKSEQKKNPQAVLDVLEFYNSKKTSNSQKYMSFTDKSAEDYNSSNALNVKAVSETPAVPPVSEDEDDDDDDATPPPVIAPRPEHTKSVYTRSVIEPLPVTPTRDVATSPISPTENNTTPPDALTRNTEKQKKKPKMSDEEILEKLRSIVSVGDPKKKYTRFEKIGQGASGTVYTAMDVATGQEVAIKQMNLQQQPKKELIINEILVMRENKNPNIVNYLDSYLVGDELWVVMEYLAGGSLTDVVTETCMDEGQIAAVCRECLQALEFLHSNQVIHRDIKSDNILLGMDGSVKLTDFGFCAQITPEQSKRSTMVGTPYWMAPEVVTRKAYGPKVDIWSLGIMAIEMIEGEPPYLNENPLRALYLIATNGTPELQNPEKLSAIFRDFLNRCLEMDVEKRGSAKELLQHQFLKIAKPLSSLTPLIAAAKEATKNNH
# [13] = target: Serine/threonine-protein kinase PAK 1 (Homo sapiens) (UniProt Q13153); settings: at 1 µM
# [14] = target: Serine/threonine-protein kinase PAK 2 (Homo sapiens) (UniProt Q13177); settings: at 0.1 µM
# Chain of Serine/threonine-protein kinase PAK 2 (Homo sapiens) (Q13177 whole entry): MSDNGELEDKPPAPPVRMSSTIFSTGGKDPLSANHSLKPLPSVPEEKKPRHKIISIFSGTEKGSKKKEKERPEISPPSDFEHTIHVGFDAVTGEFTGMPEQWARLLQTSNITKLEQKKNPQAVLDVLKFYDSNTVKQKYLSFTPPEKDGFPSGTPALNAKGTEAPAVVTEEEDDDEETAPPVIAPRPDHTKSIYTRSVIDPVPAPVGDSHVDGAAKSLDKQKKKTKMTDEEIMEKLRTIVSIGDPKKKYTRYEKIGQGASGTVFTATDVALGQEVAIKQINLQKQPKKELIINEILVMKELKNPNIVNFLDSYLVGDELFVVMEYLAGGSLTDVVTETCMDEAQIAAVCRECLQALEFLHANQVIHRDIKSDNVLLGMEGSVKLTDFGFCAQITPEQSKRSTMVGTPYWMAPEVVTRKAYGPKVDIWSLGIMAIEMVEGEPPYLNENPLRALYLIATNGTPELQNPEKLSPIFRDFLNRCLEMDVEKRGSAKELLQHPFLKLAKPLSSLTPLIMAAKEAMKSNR
# [15] = target: Serine/threonine-protein kinase PAK 2 (Homo sapiens) (UniProt Q13177); settings: at 1 µM
# [16] = target: Serine/threonine-protein kinase PAK 3 (Homo sapiens) (UniProt O75914); settings: at 0.1 µM
# Chain of Serine/threonine-protein kinase PAK 3 (Homo sapiens) (O75914 whole entry, looked up): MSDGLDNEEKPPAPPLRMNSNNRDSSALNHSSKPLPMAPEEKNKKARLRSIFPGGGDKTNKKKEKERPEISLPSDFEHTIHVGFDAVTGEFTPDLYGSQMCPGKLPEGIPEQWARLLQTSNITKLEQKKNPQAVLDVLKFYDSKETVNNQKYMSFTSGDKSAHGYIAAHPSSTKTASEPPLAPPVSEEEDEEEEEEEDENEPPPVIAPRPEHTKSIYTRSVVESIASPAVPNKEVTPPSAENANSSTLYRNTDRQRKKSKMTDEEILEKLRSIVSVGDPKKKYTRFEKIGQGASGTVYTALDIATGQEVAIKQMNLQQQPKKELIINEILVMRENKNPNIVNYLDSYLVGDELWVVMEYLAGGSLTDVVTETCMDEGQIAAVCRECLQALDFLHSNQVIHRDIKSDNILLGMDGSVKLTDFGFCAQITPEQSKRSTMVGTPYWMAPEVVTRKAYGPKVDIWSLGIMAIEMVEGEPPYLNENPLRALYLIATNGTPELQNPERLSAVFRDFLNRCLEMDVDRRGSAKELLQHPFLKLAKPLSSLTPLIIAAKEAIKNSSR
# [17] = target: Serine/threonine-protein kinase PAK 3 (Homo sapiens) (UniProt O75914); settings: at 1 µM
# [18] = target: Serine/threonine-protein kinase PAK 5 (Homo sapiens) (UniProt Q9P286); settings: at 0.1 µM
# [19] = target: Serine/threonine-protein kinase PAK 5 (Homo sapiens) (UniProt Q9P286); settings: at 1 µM
# [20] = target: Serine/threonine-protein kinase PAK 6 (Homo sapiens) (UniProt Q9NQU5); settings: at 0.1 µM;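 note: mean PAK6 inhibition reported from the GSK PKIS screen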
# Chain of Serine/threonine-protein kinase PAK 6 (Homo sapiens) (Q9NQU5 whole entry, looked up): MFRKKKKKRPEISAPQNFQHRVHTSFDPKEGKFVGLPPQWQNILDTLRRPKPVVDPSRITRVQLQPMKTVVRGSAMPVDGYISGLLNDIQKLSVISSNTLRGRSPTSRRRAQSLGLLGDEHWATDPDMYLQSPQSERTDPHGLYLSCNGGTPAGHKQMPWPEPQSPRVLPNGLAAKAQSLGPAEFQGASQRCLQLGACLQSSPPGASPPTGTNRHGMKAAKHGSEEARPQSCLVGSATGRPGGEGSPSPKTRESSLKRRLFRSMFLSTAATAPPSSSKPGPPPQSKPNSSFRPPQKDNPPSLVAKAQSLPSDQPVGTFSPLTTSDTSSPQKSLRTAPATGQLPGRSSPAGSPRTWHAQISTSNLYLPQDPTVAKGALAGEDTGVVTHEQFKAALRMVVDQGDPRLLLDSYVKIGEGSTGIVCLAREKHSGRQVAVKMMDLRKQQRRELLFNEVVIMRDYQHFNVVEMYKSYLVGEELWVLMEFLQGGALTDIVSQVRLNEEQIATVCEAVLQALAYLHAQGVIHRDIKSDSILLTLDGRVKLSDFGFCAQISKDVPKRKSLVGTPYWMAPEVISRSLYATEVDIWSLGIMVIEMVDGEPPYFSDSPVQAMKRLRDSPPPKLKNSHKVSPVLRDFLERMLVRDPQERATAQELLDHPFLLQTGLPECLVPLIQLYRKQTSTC
Structure (SMILES),inhibition [1],inhibition [2],inhibition [3],inhibition [4],inhibition [5],inhibition [6],inhibition [7],inhibition [8],inhibition [9],inhibition [10],inhibition [11],inhibition [12],inhibition [13],inhibition [14],inhibition [15],inhibition [16],inhibition [17],inhibition [18] [%],inhibition [19],inhibition [20]
O=C(O[C@H]1CN[C@H](C#Cc2cc3ncnc(Nc4ccc5c(ccn5Cc5cc(F)ccc5F)c4)c3s2)C1)N1CCOCC1,5.63%,5.1%,5.26%,5.96%,5.37%,2.68%,4.43%,2.54%,1.92%,-1.74%,0.81%,9.36%,8.97%,2.13%,2.48%,5.02%,5.53%,-0.09,-5.06%,-1.93%
c1cnn2ncc(-c3ccnc(NCCCN4CCOCC4)n3)c2c1,8.87%,4.91%,3.9%,4.95%,12.1%,2.04%,1.9%,3.76%,2.29%,-1.84%,-2.39%,6.37%,4.03%,1.39%,0.34%,3.11%,3.78%,2.65,1.01%,-0.41%
COC(=O)Nc1nc2cc(Oc3ccc(NC(=O)Nc4ccccc4)cc3)ccc2[nH]1,12.9%,3.88%,2.45%,5.15%,11.3%,3.7%,4.62%,5.39%,6.48%,-0.23%,0.25%,0.78%,3.46%,1.73%,0.63%,3.68%,4.15%,-3.58,-3.97%,-4.28%
CNC(=O)c1ncccc1Nc1nc(Nc2cc3c(cc2OC)CCCN3C(=O)CN(C)C)nc2[nH]ccc12,6.26%,3.03%,3.53%,5.92%,7.79%,8.58%,12.8%,8.59%,7.84%,-2.11%,-5.28%,7.85%,7.25%,0.92%,1.69%,4.29%,5.27%,5.25,-0.15%,11.4%
CCN1CCC(C(=O)Nc2n[nH]c3nnc(-c4cccc(F)c4F)cc23)CC1,6.9%,2.15%,2%,2.44%,5.72%,0.2%,4.08%,-0.56%,2.63%,0.52%,0.11%,-3.4%,-3.06%,-1.1%,-2.04%,-0.81%,-0.69%,0,1.08%,-5.45%
CN(C)CCNC(=O)Nc1ccc(N(C)c2ccnc(Nc3ccc(CS(C)(=O)=O)cc3)n2)cc1,14.6%,4.9%,4.12%,5.87%,10.1%,6.4%,11.4%,6.63%,6.98%,-0.89%,-2.49%,4.61%,9.49%,1.79%,2.9%,3.73%,4.29%,1.15,6.27%,-1.56%
CN1CCC(C(=O)Nc2n[nH]c3nc(-c4ccc(O)cc4)c(Br)cc23)CC1,35.4% and 22.5%,6.37% and 2.39%,5.03% and 2.15%,7.75% and 5.32%,28.1% and 15.2%,6.69% and 1.72%,14.7% and 2.3%,6.33% and 2.47%,13.2% and 3.69%,1.4% and 1.72%,21.2% and 19.8%,7.92% and -0.37%,5.42% and 3.31%,0.62% and -0.51%,1.42% and -0.53%,4.2% and 1.97%,5.02% and 1.71%,-5.26,-8.73% and 0.52%,-2.46% and -9.85%
CNC(=O)c1sc(-n2cnc3cc(OC)c(OC)cc32)cc1OCc1ccccc1C(F)(F)F,12.2%,3.14%,3.6%,9.53%,12.2%,2.47%,3.85%,5.34%,7.16%,-0.27%,4.9%,2.95%,1.15%,0.12%,0.57%,4.1%,2.98%,1.27,0.17%,-2.28%
CC1=C(C(=O)Nc2ccc3[nH]ncc3c2)C(c2ccc(F)cc2)N=C(c2ccc(C(F)(F)F)nc2)N1 (stereo not given),2.92%,-0.07%,3.43%,4.22%,2.06%,2.29%,2.27%,2.18%,0.56%,-0.24%,-0.15%,2.26%,3.97%,0.86%,0.19%,1.4%,0.67%,5.14,-1.73%,8.32%
COc1cc(N2CCN(C(C)C)CC2)ccc1Nc1nc(Nc2cccc3ncccc23)c2cc[nH]c2n1,8.08%,-1.29%,0.07%,0.56%,6.73%,-1.1%,0.07%,0.03%,0.57%,-0.29%,1.78%,0.3%,-1.25%,0.87%,-0.27%,-1.68%,-0.48%,-2.43,-1.65%,1.57%
O=C(O[C@H]1CN[C@H](C#Cc2cc3ncnc(Nc4ccc(OCc5cccc(F)c5)c(Cl)c4)c3s2)C1)N1CCOCC1,8.44%,6.24%,5.74%,6.37%,9.94%,4.18%,8.15%,5.87%,6.61%,-0.22%,-0.1%,8.7%,7.32%,1.91%,2.46%,6.61%,6.74%,6.46,0.44%,-7.35%
COc1cc(Nc2ncc(-c3ccccc3)o2)cc(OC)c1,18.8%,4.41%,3.91%,8.63%,19.5%,3.72%,6.2%,6.11%,6.9%,-1.04%,-4.28%,6.86%,6.69%,1.76%,1.6%,4.74%,3.26%,2.83,4.51%,0.07%
COc1ccccc1-c1cc(/C=C2\C(=O)Nc3ncc(Br)cc32)cc(Br)c1O,14%,6.54%,5.7%,5.71%,13.3%,6.41%,8.19%,7.78%,8.09%,2.55%,13.5%,6.7%,6.23%,1.92%,2.48%,4.55%,5.35%,0.29,0.44%,-1.24%
